Screening results (PubChem)
Only some compounds are listed: those with a hit (about 1.4% of all), similar ones and a draw of the others.
FPR ligand: human FPR ligands by binding competition, primary screen, cell-based, FPRL1 counter-screen, flow cytometry; FPR-expressing cells, fluorescent ligand binding; hit rate 0.74% among 24,000; inhibition, % (concentration not given with the values);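 also: 0% = buffer wells and 100% = receptor blocker peptide wells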
VLA-4 antagonist: inhibitors of LDV-FITC binding to Mn2+-activated VLA-4, primary screen, Jurkat cells; Integrin alpha-4 (Homo sapiens), P13612; LDV-FITC binding with Mn2+, flow cytometry; 100% = Mn2+-driven binding gain fully reversed; inhibition, % at 10 µM (by protocol); hit rate 0.2% among 24,000; AID 529, 2006;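 active = inhibition above 50%; inconclusive = compound itself fluorescent, judged against control cell fluorescence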;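 also: 0% = Mn2+ stimulated cells lacking compound and 100% = ligand binding without Mn2+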
Autofluor Jurkat: compound autofluorescence on Jurkat cells, primary screen, artefact control for VLA-4 allosteric ligand project, cell-based, flow cytometry. active compounds read high; 1 = vehicle-only cell background. fluorescence ratio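 (tested at 10 µM compound in the well)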. hit rate 0.61% among 24,000. AID 576, 2007;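 active = fluorescence ratio above 2.44, which is 1 plus 3 SD of all ratios; inconclusive = signal too bright to measure linearly, ratio around 10 or more; inactive = fluorescence ratio below 2.44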;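 also: green fluorescence of cells measured with 488 nm excitation and 530 nm emission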
FPRL1 binder: human FPRL1 ligands by binding competition, primary screen, cell-based, FPR counter-screen, flow cytometry; N-formyl peptide receptor 2 (Homo sapiens), P25090; FPRL1-expressing cells, fluorescent ligand binding inhibition; inhibition, % (test concentration not listed); hit rate 0.3% among 24,000;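 also: 0% = buffer alone and 100% = receptor blocker peptide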
Target sequence (P25090 whole entry, looked up): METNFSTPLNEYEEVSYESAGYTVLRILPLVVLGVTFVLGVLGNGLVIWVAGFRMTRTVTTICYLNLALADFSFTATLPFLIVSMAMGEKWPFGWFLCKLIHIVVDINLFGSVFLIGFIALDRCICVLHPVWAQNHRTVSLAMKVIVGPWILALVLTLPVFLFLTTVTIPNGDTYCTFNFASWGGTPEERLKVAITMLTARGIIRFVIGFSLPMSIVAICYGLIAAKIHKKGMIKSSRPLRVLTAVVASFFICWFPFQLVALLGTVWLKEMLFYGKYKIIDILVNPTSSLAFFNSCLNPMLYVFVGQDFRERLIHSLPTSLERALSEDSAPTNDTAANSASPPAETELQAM
VLA-4 allo ag: enhancers of LDV-FITC binding to VLA-4 integrin, primary screen, Jurkat cells, flow cytometry. activation, % at 10 µM (by protocol). 24,000 tested, under 10 active;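 active = fluorescent ligand binding to cells raised by more than 40% of the manganese-induced maximum; inconclusive = compound's own fluorescence above 85% of the ligand control signal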;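 also: 0% = ligand binding without compound and 100% = manganese-stimulated maximal binding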
The depositor's hits bear a star; ? = inconclusive; / = not tested or not shown. Rule as the data show it, unless noted: active = inhibition above about 30%; inconclusive = no clear call, values can overlap the other calls; inactive = below that.

SMILES | FPR ligand | VLA-4 antagonist | Autofluor Jurkat | FPRL1 binder | VLA-4 allo ag
CC(C)(C)c1ccc(C(=O)Nc2cnccn2)cc1 | -3 | -1 | 1.1 | -1 | -1
CCC(C)(C(=O)NC1CCCC1)N(CC1CCCO1)C(=O)c1ccc2c(c1)OCO2 (stereo not given) | 37* | 3 | 1 | 2 | 3
Cc1cc(N2CCN(C3CCCC3)CC2)n2c(nc3ccccc32)c1C#N | 8 | 2 | 0.94 | 1 | -1
CC(=O)Nc1cccc(C(=O)Oc2cccc(C)c2)c1O | 1 | 61* | 1 | -9 | -2
COc1ccc2cnn(-c3ccccc3C)c(=O)c2c1OC | -10 | -11 | 1 | -6 | -2
Cc1cc(/C=c2/sc3nc4ccccc4n3c2=O)c(C)n1-c1ccccn1 | -13 | ? | 3.7* | -19 | ?
CC1CCCN(C(=O)c2cc(F)c(F)cc2Cl)C1 (stereo not given) | -2 | -26 | 1.1 | -5 | 6
CN1CCN(CCCNC(=O)Nc2cccc3ccccc23)CC1 | 5 | -8 | 1.1 | 32* | -4
Cc1n[nH]c(C)c1S(=O)(=O)N1CCCC(C(=O)NC2CCCc3ccccc32)C1 (stereo not given) | 0 | ? | 2.5* | -3 | ?
COc1cc(N2C(=O)NC3CC2(C)Oc2ccccc23)cc(OC)c1OC (stereo not given) | 0 | -4 | 0.91 | -9 | 3
COc1ccc2cnn(-c3ccccc3)c(=O)c2c1OC | 36* | -30 | 1 | 45* | -2
O=C(Nc1ccc2c(c1)OCO2)C(c1ccc(Cl)cc1)N1CCC2(CC1)OCCO2 (stereo not given) | -17 | 7 | 1.1 | -10 | -10
CN(C)c1ccc(/C=C/C(O)=C2/C(=O)N(C)C3(C)CC2c2ccccc2O3)cc1 (stereo not given) | -15 | ? | 6.9* | -18 | ?
